Activity calls are given as the source filed them. Calls follow the shape of the dose curve; as a rule, active = well fitted curve in the direction sought with a large enough effect; inactive = no such curve, though single readings can be large or run the other way.

The experiment can be described thus: Retest of LOPAC molecules that induce DNA re-replication in SW480 adenocarcinoma cells. The note with it: Hoechst DNA content imaging, 48 h; series mostly up to 45.1 µM; activity, positive = re-replication: at the top concentration. The text has this:
NIH Molecular Libraries Probe Production Network [MLPCN] NIH Chemical Genomics Center [NCGC] MLPCN Grant: Fast Track K99 CA136555 Assay Provider: Melvin DePamphilis, NICHD, NIH Assay Overview Eukaryotic cells normally restrict genome duplication to once per cell division. When this process is aberrant, DNA re-replication occurs when cells reinitiate DNA replication before the first round of replication is complete. DNA re-replication induces the DNA damage response, arrests cell proliferation, and triggers apoptosis. The cell cycle components cyclin A, Cdt-1, Cdc6 and geminin are critical regulators of this process and their misregulation results in DNA re-replication in normal and cancer cells. To identify compounds that induce re-replication in normal cells, an image-based assay was used to measure DNA content of nuclei, as detected by the fluorescent DNA binding dye, Hoechst. Cell nuclei were imaged by a fluorescence scanning plate imager and compounds that induce DNA re-replication were identified by the increase of nuclei with elevated fluorescence intensity.
Assay Protocol Summary For screening, 250 cells in 5 uL/well were dispensed into black clear 1536-well plates (Aurora) using a solenoid-based dispenser. Following transfer of 23 nL compound or DMSO vehicle by a pin tool, the plates were incubated 48 hr at 37 C and 5% CO2. After addition of 1 uL/well Hoescht stain, the plates were incubated 40 min at 37 C, 5% CO2 and total intensity of fluorescent objects (nuclei) were enumerated by an Acumen Explorer Ex3 (TTP LabTech) fluorescence scanning plate imager (405 nm excitation, 500-530 nm emission). Keywords: NIH Roadmap, MLPCN, MLI, MLSMR, qHTS, NCGC, DNA replication, cancer
In the case of `CC(=O)O[C@H]1C(=O)[C@@]2(C)C([C@H](OC(=O)c3ccccc3)[C@]3(O)C[C@H](OC(=O)[C@H](O)[C@@H](NC(=O)c4ccccc4)c4ccccc4)C(C)=C1C3(C)C)[C@]1(OC(C)=O)CO[C@@H]1C[C@@H]2O` (stereo not given in full), the Potency is 169 nM (active).

As for `C[C@@H](Oc1ccc(Oc2cnc3ccc(Cl)cc3n2)cc1)C(=O)O`, the “activity, positive = re-replication” value is -22.5% (inactive).

Take `CCCCCCN(CCCCCC)C(=O)Cc1c(-c2ccc(F)cc2)[nH]c2ccccc12`: the “activity, positive = re-replication” value is -26.7% (inactive).

With `COc1cc2c(cc1O)CC[C@@H]1[C@@H]2CC[C@]2(C)[C@@H](O)CC[C@@H]12`, the Potency is 6730 nM (active).

In the case of `O=c1cc(-c2ccccc2)[nH]c2nc(Cl)ccc12`, the Potency is 1690 nM (active).

Values taken from PubChem BioAssay AID493165 (National Center for Advancing Translational Sciences (NCATS), 2011).
